# Screening data: PubChem, National Center for Advancing Translational Sciences (NCATS)
# Pf growth 96h: inhibits malaria parasite growth, 96 h. 6.9% of 320,000 active. P. falciparum luciferase reporter growth, 96 h. Potency, µM (series often up to 28.7 µM), for the others: top-dose activity change, negative = inhibition, hits mostly inhibitors; note: potency is the fitted concentration of half-maximal effect; % is set by controls: 0 for no effect and ±100 for the full control effect
#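 Two-generation exposure (96 h) targets delayed-death phenotype. Reporter parasites carrying integrated firefly luciferase, in red cells at 2% hematocrit and 0.05% parasitemia final, kept at 37 C, 5% CO2; luminescence loss indicates inhibition.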
# Marburg entry inh: blocks Marburg virus binding to or entry into cells. AID 540276. 1.8% of 300,000 active. Potency, µM (top dose mostly 37.8 µM), without a hit: at the highest dose activity change, negative = inhibition, usual class: inhibitors. Marburg virus pseudotyped entry inhibition, cell reporter; calls by dose curve; tested in HEK293 cells; note: potency is the fitted concentration of half-maximal effect; % is set by controls: 0 for no effect and ±100 for the full control effect
# Shiga inhibitor: inhibitors of Shiga toxin in Vero cells | Vero cells, Shiga toxin protein synthesis inhibition reporter | inhibition, % at 38.7 µM | 9.2% of 290,000 active; in the data active = inhibition mostly above about 28%, no sharp cut-off; inactive = mostly below about 43%; note: 0% is about no effect
# CHX counter: counter-screen for Shiga toxin inhibitors: cycloheximide protein synthesis inhibition; cell reporter, cycloheximide protein synthesis inhibition counterscreen; 12% of 300,000 active; max response, %; in the data active = max response mostly above about 13%, no sharp cut-off; inactive = mostly below about 14%; note: read at 38.3 µM for the half of the compounds with a filed dose; 0% is about no effect
# Lassa entry inh: blocks Lassa virus binding to or entry into cells | Lassa virus pseudotype entry inhibition, cell reporter | Potency, µM (highest dose often 37.9 µM), for the others: top-dose activity change, negative = inhibition, actives largely listed as inhibitors | 1.2% of 300,000 active | AID 540256; calls by dose curve; tested in HEK293 cells; note: potency is the fitted concentration of half-maximal effect; % is set by controls: 0 for no effect and ±100 for the full control effect; nearly all actives have a fitted effect of over 50% in size
# Pf growth 48h: P. falciparum growth inhibition at 48 hours (one generation). 5.9% of 310,000 active. P. falciparum luciferase growth in erythrocytes, 48 h. AID 504832. Potency, µM (doses to about 28.7 µM), for inactives: top-dose activity change, negative = inhibition, actives largely listed as inhibitors; note: potency is the fitted concentration of half-maximal effect; % is set by controls: 0 for no effect and ±100 for the full control effect
#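 Compounds are pin-transferred into medium, infected erythrocytes (2% hematocrit, 0.1% parasitemia final) are added, and plates sit one parasite generation at 37 C in 5% CO2. Detection reagent is then added and luminescence measured.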
# Active calls of the source: *; ? = inconclusive; / = no result given; + = active, no number; [ ] = remark or other dose. Hits are enriched below; roughly 19% of the tested compounds scored in any of these assays. Unless noted, calls come from the whole dose curve; as a rule, active = well fitted inhibition curve with a large enough effect; inconclusive = small, poorly fitted or top-dose-only effect, or another doubt; inactive = no such curve, though single readings can be large or run the other way.
SMILES,Pf growth 96h,Marburg entry inh,Shiga inhibitor,CHX counter,Lassa entry inh,Pf growth 48h
CCCCC1(CO)C(=O)N(c2ccccc2)N(c2ccccc2)C1=O,0%,?,12,0,-21%[46.1 µM],2%
CCOc1ccc(NS(=O)(=O)c2ccc(NC(=O)N3CCCC3)cc2)cc1,/,/,/,/,29%[46.1 µM],/
COc1ccc(CCNC(=O)c2n[nH]c(=O)c3ccccc23)cc1,?,-2%,36,-5,0%,-3%
OC(COc1ccc2c(c1)CCC2)Cn1cnc2ccccc21 (centres undefined),29%,?,74*,23,7%,10µM*
O=C(c1ccc(COCC(F)(F)F)cc1)N1CCN(c2ccccn2)CC1,?,/,46*,35*,/,31%
CCCCCCn1c(CNC(=O)c2ccccc2)nc2ccccc21,/,-16%[46.1 µM],/,/,3%[46.1 µM],/
CCOc1ccc(S(=O)(=O)N(CC(=O)N2CCc3ccccc32)Cc2ccco2)cc1,?,?,83*,31*,?,?
Cc1ccc(NC(=O)/C(Cl)=C/c2ccccc2)cc1C,?,?,95*,45*,?,320%
Cc1cccc(-c2nc(NCCCN(C)C)c3ccccc3n2)c1,-13%,?,51,14*,7%[46.1 µM],?
CC1(C)OC(=O)C(=NNc2ccc(C(=O)O)cc2)C(=O)O1,7%,18%,17,15,13%,26%
CCc1ccc(NC(=O)CC2C(=O)N(c3ccc(C)cc3)C(=O)N2CCc2ccncc2)cc1 (centres undefined),-4%,?,-4,-5,-12%[46.1 µM],15µM*
COc1ccc(-c2nn(C)c(=O)c3ccccc23)cc1NC(=O)Cn1nc(C)c2ccccc2c1=O,8%,1%,21,1,?,10µM*
CCOC(=O)c1ccc(NC(=O)c2cc3c(s2)CCC3)cc1,-19%,-13%[46.1 µM],54*,39*,-12%,?
COc1ccc(/C=C/C(=O)O/N=C(\N)c2ccccc2)cc1OC,?,?,28*,36*,-16%,36%
Cc1ccc2oc(=O)c3cnn(CC(=O)N(CCC(C)C)Cc4ccco4)c3c2c1,90%,/,-23,-7,/,/
CCOC(=O)COn1c(-n2nc(C)cc2C)nc2ccccc2c1=O,1.5µM*,4%,13,2,9%,3.7µM*
CCN(c1ccccc1)S(=O)(=O)c1c(C)nc2scc(C)n2c1=O,/,7%[46.1 µM],/,/,-2%[46.1 µM],/
Cc1noc(C)c1CSc1nc2ccccc2c(=O)n1-c1ccc(F)cc1F,?,?,5,5,-19%,?
Cc1cnc(CN(C)C(=O)c2ccc3oc(Cc4ccccc4)nc3c2)[nH]1,4.7µM*,?,-3,13,-13%,-19%
CCOc1ccc(CNCCCSc2ncccn2)cc1OC,?,/,-3,-2,/,4%
Cc1ccsc1C(=O)C1CCCN(Cc2cnn(C)c2)C1 (centres undefined),?,24%[46.1 µM],1,-2,3%,-1%
O=c1[nH]c(=O)n(C(c2ccccc2)(c2ccccc2)c2ccccc2)cc1N(CCO)CCO,/,-13%,/,/,-4%[46.1 µM],/
CCCCN(CCCC)CCNC(=O)c1ccc2nc(-c3ccccc3NC(C)=O)c(=O)[nH]c2c1,5%,?,-6,13,4%,2.3µM*
O=C(c1cccc(COc2ccc(Cl)cc2Cl)c1)N1CCN(c2ccccn2)CC1,23%,?,+,92*,-23%,194%
CC(CCc1ccccc1)NC(=O)/C=C/c1ccc(F)cc1 (centres undefined),?,/,23,4,/,-14%
SMILES,Pf growth 96h,Marburg entry inh,Shiga inhibitor,CHX counter,Lassa entry inh,Pf growth 48h
OC1(c2ccc(F)cc2)CC2CCC(C1)N2Cc1nnnn1C1CCCC1 (centres undefined),/,-1%,-9,-5,-26%,?
O=C1c2ccccc2NC(c2ccccc2O)N1O (centres undefined),?,/,-10,-2,/,/
CCCCCNC(=O)c1ccc2c(c1)ncn2-c1cccc(C)c1,/,/,/,/,-12%[46.1 µM],/
O=C(CNC(=O)c1ccc(F)cc1)c1ccc(Cl)cc1,-7%,?,69*,46*,?,?
CCN(c1ccccc1)S(=O)(=O)c1ccc(F)cc1,-23%,9%,-11,6,20%[14.3 µM],-16%
CC1(C)CC(=O)C(C=Nc2ccccc2)=C(O)C1,2%,-5%,52,26*,2%,25%
CN(C)CCN1C(=O)C(=O)/C(=C(/O)c2ccc3c(c2)OCCO3)C1c1ccccn1 (centres undefined),55%,9%,102*,42*,13%,62%
COc1ccccc1N1CCN(C(=O)c2cn(CC(C)C)c(=O)c3c2c2ccccc2n3C)CC1,/,-4%[46.1 µM],/,/,?,/
CCOc1ccccc1Nc1nc(-c2sc(C)nc2C)cs1,-2%,?,48*,19*,-5%[46.1 µM],?
O=S(=O)(c1ccc2oc3ccccc3c2c1)N1CCCC1,-20%,-25%,-3,-4,?,?
CCCCCCCCCC[n+]1cccc([C@@H]2CCCN2C)c1,/,/,16,-6,/,/
Cc1ccc(C(=O)NNC(=S)Nc2cccc(Cl)c2Cl)cc1[N+](=O)[O-],-1%,-2%,-5,3,0%,/
CCOc1ccc(CNCc2ccccc2Cl)cc1,-21%,/,51*,32*,/,30%
COc1ccc(C(=O)Nc2cccc(-c3ccc(N4CCOCC4)nn3)c2)cc1OC,?,-21%,/,/,-18%,15%
COc1cc(NC(=O)c2ccccc2)c(OC)cc1NC(=O)CSc1[nH]c(=O)cc(C)c1C#N,-17%,?,-7,-6,?,-23%
COc1ccc(/C=C2\SC(=O)N(CCCC(=O)Nc3cc(Cl)ccc3C(=O)O)C2=O)cc1,/,1.3µM*,/,/,0.4µM*,/
